POLI inh = blocks human DNA polymerase iota activity; hit rate 1% among 390,000; Potency, µM (highest dose often 115 µM), for inactives: top-dose activity, negative = inhibition, most hits filed as inhibitors; Pol iota fluorescent replication assay, 10 min; Q9UNA4
Target sequence (Q9UNA4 whole entry, looked up): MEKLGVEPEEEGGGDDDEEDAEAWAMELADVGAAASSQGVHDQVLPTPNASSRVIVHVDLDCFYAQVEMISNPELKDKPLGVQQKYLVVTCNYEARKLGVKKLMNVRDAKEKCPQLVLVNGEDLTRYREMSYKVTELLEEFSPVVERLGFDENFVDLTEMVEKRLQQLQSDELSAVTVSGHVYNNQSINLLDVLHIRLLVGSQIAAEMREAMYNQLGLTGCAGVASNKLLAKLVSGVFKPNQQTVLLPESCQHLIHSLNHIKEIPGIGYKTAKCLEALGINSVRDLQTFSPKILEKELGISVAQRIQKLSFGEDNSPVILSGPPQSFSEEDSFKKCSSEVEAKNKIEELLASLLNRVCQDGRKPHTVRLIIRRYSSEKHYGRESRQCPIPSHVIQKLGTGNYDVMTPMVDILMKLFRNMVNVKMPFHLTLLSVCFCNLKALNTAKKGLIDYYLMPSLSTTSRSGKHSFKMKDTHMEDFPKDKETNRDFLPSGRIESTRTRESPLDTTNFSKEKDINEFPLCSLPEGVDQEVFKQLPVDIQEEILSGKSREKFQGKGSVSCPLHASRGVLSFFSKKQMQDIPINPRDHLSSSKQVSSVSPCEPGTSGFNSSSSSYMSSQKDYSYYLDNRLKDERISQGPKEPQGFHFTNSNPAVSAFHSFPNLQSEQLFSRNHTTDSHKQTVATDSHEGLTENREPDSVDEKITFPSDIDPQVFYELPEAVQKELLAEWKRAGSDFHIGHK
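Pol iota at 10 nM preincubated 15 min with compounds at room temperature; reaction started with fluorescent substrate, 50 nM final. Fluorescence read kinetically at 0 and 10 min; buffer-only wells as negative control.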
POLB inh = blocks human DNA polymerase beta activity. Pol beta primer extension/strand displacement, fluorescence kinetic. AID 485314. hit rate 1.3% among 340,000. P06746. Potency, µM (highest dose often 114 µM), without a hit: top-dose activity change, negative = inhibition, hits mostly inhibitors; further: on the % scale 0 is the no-effect control and ±100 the full control effect
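Reaction started by 50 nM substrate onto compound-treated Pol beta (10 nM, 15 min preincubation, room temperature); plates read at 0 min and 10 min. Normalized concentration-effect data fitted by four-parameter Hill equation.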
Pol eta inh = blocks human DNA polymerase eta activity. AID 588591. recombinant Pol eta, fluorescent DNA replication assay. Q9Y253. hit rate 1.2% among 390,000. Potency, µM (titrated, usually from 114 µM), for inactives: at the top dose activity change, negative = inhibition, usual class: inhibitors; further: on the % scale 0 is the no-effect control and ±100 the full control effect
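Pol eta at 10 nM preincubated with compounds 15 min at room temperature; reaction started with fluorescent substrate (50 nM final) and read kinetically at 0 and 10 min.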
WRN inhibitor = inhibitors of human WRN helicase. Potency, µM (series often up to 114 µM), without a hit: at the highest dose activity change, negative = inhibition, actives largely listed as inhibitors. Q14191. WRN helicase unwinding, fluorescent forked duplex, kinetic. hit rate 0.46% among 360,000; further: on the % scale 0 is the no-effect control and ±100 the full control effect; nearly all actives have a fitted effect of over 55% in size
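WRN at 20 nM final preincubated with compound 15 min at room temperature; reaction started with 100 nM fluorophore/quencher forked duplex oligonucleotide and 2 mM ATP final. Unwinding followed kinetically by red fluorescence (ex 525, em 598 nm).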
POLK inh = DNA polymerase kappa (human) inhibition; AID 588579; hit rate 0.53% among 400,000; Q9UBT6; purified Pol kappa, fluorescent DNA synthesis assay, 10 min; Potency, µM (series often up to 107 µM), inactives show at the top dose activity, negative = inhibition, hits mostly inhibitors; further: on the % scale 0 is the no-effect control and ±100 the full control effect
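Kinetic fluorescence readout at 0 and 10 min followed reaction start with substrate at 50 nM final. Beforehand, enzyme (10 nM Pol kappa) stood 15 min with compound at room temperature; buffer-only wells were negative controls.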
FEN1 inh = inhibitors of human flap endonuclease 1; P39748; Recombinant FEN1 flap cleavage, fluorescence, 15 min; Potency, µM (series often up to 114 µM), for inactives: at the top dose activity change, negative = inhibition, usual class: inhibitors; hit rate 0.35% among 390,000; further: on the % scale 0 is the no-effect control and ±100 the full control effect; nearly all actives have a fitted effect of over 65% in size
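Nuclease activity of 10 nM FEN1 was measured after 15 min of room-temperature exposure to titrated compounds, by adding 50 nM flap substrate and reading plates at 0 and 15 min.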
Starred values were filed as active, the others as inactive; [ ] = remark or other dose. Compounds with a hit are over-represented: about 2.4% of the library has one in this group of screens. The call rests on the fitted dose curve; in most records, active means well fitted curve in the direction sought with a large enough effect; inconclusive means small, poorly fitted or top-dose-only effect, or another doubt; inactive means no such curve, though single readings can be large; an effect the other way counts as inactive or inconclusive. Potency means the concentration at half of the fitted maximal effect.

Results for COc1ccc(NC(=O)CSc2ccc(-c3cccs3)nn2)cc1 ?
POLI inh: 89µM*; POLB inh: 0%; Pol eta inh: -12%; POLK inh: -4%; FEN1 inh: -5%

What do the screens show for `O=C(Cn1ncc(Cl)c(Cl)c1=O)Nc1ccc2c(c1)OCO2`?
POLI inh: inconclusive; Pol eta inh: inconclusive; WRN inhibitor: -7%[11.6 µM]; POLK inh: -4%; FEN1 inh: 18%

What do the screens show for `O=C(O)C(O)C(O)C(O)C(O)C(=O)O` (stereo not given)?
POLK inh: -8%[60.1 µM]

Results for Cc1nn(Cc2noc(C(=O)NC3CCC(C)CC3)n2)c(C)c1Br (stereo not given) ?
POLI inh: 17%; POLB inh: 48%; Pol eta inh: -18%; WRN inhibitor: -5%; POLK inh: -14%; FEN1 inh: -14%

How did CCCSc1cc(N2CCOCC2)nc(-c2ccccc2Cl)n1 do in these assays?
POLI inh: -5%; POLB inh: 79µM*; Pol eta inh: -10%; WRN inhibitor: -2%; POLK inh: -6%; FEN1 inh: 11%

What do the screens show for `COC(=O)c1ccc(-n2c(/C=C/c3cc(OC)c(OC)c(OC)c3)nc3cc(Cl)ccc3c2=O)cc1`?
POLI inh: 1%; POLB inh: 0%; Pol eta inh: -11%; POLK inh: -11%[60.1 µM]; FEN1 inh: 19%

Results for CNC(=O)c1ccc2nc(-c3ccco3)c(-c3ccco3)nc2c1 ?
POLI inh: 8.9µM*; POLK inh: 8.9µM*; FEN1 inh: 6.3µM*

Results for CCOc1ccc(/C=N/NC(=O)c2cc(-c3ccco3)nc3ccccc23)cc1 ?
POLI inh: inconclusive; POLB inh: 15%; Pol eta inh: -7%; WRN inhibitor: -14%; POLK inh: -4%; FEN1 inh: 13%

Results for Nc1nc2c(c(=O)[nH]1)CN(Cc1ccccc1)CC2 ?
POLI inh: 64%; Pol eta inh: -21%; WRN inhibitor: -2%; POLK inh: 4%; FEN1 inh: 20%

What do the screens show for `O=S(=O)(c1ccccc1)c1nnn2c1nc(NCc1ccccc1)c1cc(Cl)ccc12`?
POLI inh: 31%; POLB inh: -3%; Pol eta inh: -8%; POLK inh: -5%; FEN1 inh: -5%

Results for O=C(Nc1cccc(S(=O)(=O)NC2=NCCCCC2)c1)C1COc2ccccc2O1 (stereo not given) ?
POLI inh: inconclusive; POLB inh: 13µM*; Pol eta inh: inconclusive; WRN inhibitor: inconclusive; POLK inh: -24%; FEN1 inh: 16%

Results for CC(=O)Nc1ccc(S(=O)(=O)NC2=NCN(C(C)C)CN2)cc1 ?
POLI inh: -22%; POLB inh: -1%; Pol eta inh: -9%; POLK inh: -11%; FEN1 inh: 12%

What do the screens show for `Cc1oc(C(=O)O)cc1COc1ccc2c(C)cc(=O)oc2c1`?
POLI inh: -14%; POLB inh: inconclusive; Pol eta inh: 22µM*; WRN inhibitor: -10%; POLK inh: -25%; FEN1 inh: -5%

Results for Cc1cccc(NC(=O)C2CCCN2S(=O)(=O)c2ccc3nc(-c4ccccc4)[nH]c3c2)c1 (stereo not given) ?
POLI inh: inconclusive; POLB inh: inconclusive; Pol eta inh: 79µM*; POLK inh: inconclusive; FEN1 inh: -3%

What do the screens show for `Cc1ccccc1CSc1nnnn1-c1ccc(C(N)=O)cc1`?
POLI inh: 135%; POLB inh: -14%; Pol eta inh: -22%; WRN inhibitor: -11%; POLK inh: -7%; FEN1 inh: 4%

How did CC(=O)N(C)C1=C(O)c2ccccc2C(=O)C1=O do in these assays?
POLI inh: 28µM*; POLB inh: -1%; Pol eta inh: -4%; WRN inhibitor: -5%; POLK inh: -15%; FEN1 inh: -12%

Results for CCCCNC(=O)CSc1nnc(Cc2ccc(Cl)c(Cl)c2)c(=O)[nH]1 ?
POLI inh: inconclusive; POLB inh: -10%; Pol eta inh: 12%; WRN inhibitor: -7%; POLK inh: 89µM*; FEN1 inh: 2%

Results for CCc1c(C)c2ccc(OC(C)C(=O)NC(Cc3c[nH]c4ccc(O)cc34)C(=O)O)c(C)c2oc1=O (stereo not given) ?
POLI inh: inconclusive; POLB inh: 36%; Pol eta inh: 50µM*; WRN inhibitor: -5%; POLK inh: -20%; FEN1 inh: -11%

What do the screens show for `CN(C)S(=O)(=O)c1ccc(NC(=O)Cc2ccc(S(=O)(=O)N3CCOCC3)s2)cc1`?
POLI inh: inconclusive; POLB inh: inconclusive; Pol eta inh: 56µM*; WRN inhibitor: 0%[11.6 µM]; POLK inh: inconclusive; FEN1 inh: 10%

What do the screens show for `O=C(CN1C(=O)c2ccccc2S1(=O)=O)NCCSCc1ccco1`?
POLI inh: 100µM*; POLB inh: 5%; Pol eta inh: -1%; WRN inhibitor: -10%[57.1 µM]; POLK inh: -25%; FEN1 inh: 13%

How did CC1CCN(S(=O)(=O)c2ccc(NC(=O)Cn3nnc(-c4ccccc4)n3)cc2)CC1 do in these assays?
POLI inh: inconclusive; POLB inh: 40µM*; Pol eta inh: -11%; WRN inhibitor: -14%; POLK inh: -1%; FEN1 inh: 13%

How did COc1ccc2c(CNCCc3ccccc3)c(C(=O)O)n(Cc3cccc(F)c3)c2c1 do in these assays?
POLI inh: 6%; POLB inh: 5%; Pol eta inh: -7%; POLK inh: -13%[60.1 µM]; FEN1 inh: -9%

What do the screens show for `Nc1ccc(C(=O)Nc2ccc3nc(-c4cccnc4)[nH]c3c2)cc1`?
POLI inh: -15%; POLB inh: 40µM*; Pol eta inh: -15%; WRN inhibitor: -24%; POLK inh: inconclusive; FEN1 inh: -24%

How did CCCNC(=O)Cn1sc2nc(C)cc(C)c2c1=O do in these assays?
POLI inh: 26%; POLB inh: -1%; Pol eta inh: -26%; WRN inhibitor: -15%[11.6 µM]; POLK inh: 6%; FEN1 inh: 50µM*

What do the screens show for `O=C(O)c1cccc(N/N=C/c2ccc(OC(F)(F)F)cc2)c1`?
POLI inh: inconclusive; POLB inh: -16%; Pol eta inh: -7%; WRN inhibitor: -6%; POLK inh: -1%; FEN1 inh: 15%

Results for Cc1cc(C)cc(NC(=O)CSc2cc(C)[nH]c(=O)n2)c1 ?
POLI inh: 14%; POLB inh: 16%; Pol eta inh: 1%; POLK inh: -6%[60.1 µM]; FEN1 inh: -5%
